Experimental data: PubChem BioAssay (NCI)
This is part of a sample that, as a whole, favours compounds with a hit. Of some 83,000 tested, about 20% had one in any assay.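 Results are percent growth after 48 hours of single-concentration exposure. 100 means growth as in untreated cells, lower positive values show inhibition; negative values down to -100 show cell death.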 Activity calls are given as the source filed them. The calls were made as follows: active = growth percent below 10; inactive = the rest.

Key:
Experiment in all cases: NCI-60 one-dose screen, 48 h (100 = growth as untreated, 0 = no growth, -100 = all killed)
Conditions in all cases: 10 µM unless noted
HT29 colon = system: HT29 colon
SNB-75 CNS = system: SNB-75 CNS
SNB-19 CNS = system: SNB-19 CNS
U251 CNS = system: U251 CNS
PC-3 prostate = system: PC-3 prostate
UACC-62 melanoma = system: UACC-62 melanoma
LOX IMVI melanoma = system: LOX IMVI melanoma
SK-MEL-28 melanoma = system: SK-MEL-28 melanoma
SK-MEL-2 melanoma = system: SK-MEL-2 melanoma
EKVX NSCLC = system: EKVX NSCLC
SN12C renal = system: SN12C renal
UO-31 renal = system: UO-31 renal
TK-10 renal = system: TK-10 renal
ACHN renal = system: ACHN renal
CAKI-1 renal = system: CAKI-1 renal
A498 renal = system: A498 renal
CCRF-CEM leukemia = system: CCRF-CEM leukemia
MOLT-4 leukemia = system: MOLT-4 leukemia
SR leukemia = system: SR leukemia

Measured: growth

CC[C@@H]1OC(=O)[C@H](C)[C@@H](O[C@H]2C[C@@](C)(OC)[C@@H](O)[C@H](C)O2)[C@H](C)[C@@H](O[C@@H]2O[C@H](C)C[C@H](N(C)C)[C@H]2O)[C@](C)(O)C[C@@H](C)[C@@H]2N[C@@H](COCCOC)O[C@H]([C@H]2C)[C@]1(C)O
inactive: HT29 colon 103% | SNB-75 CNS 77.4% | SNB-19 CNS 104% | U251 CNS 96.6% | PC-3 prostate 111% | UACC-62 melanoma 109% | LOX IMVI melanoma 94.8% | SK-MEL-28 melanoma 109% | SK-MEL-2 melanoma 121% | EKVX NSCLC 102% | SN12C renal 98.9% | UO-31 renal 81.5% | TK-10 renal 119% | ACHN renal 102% | CAKI-1 renal 96.6% | A498 renal 119% | CCRF-CEM leukemia 82.4% | MOLT-4 leukemia 90.1%

C=CCCCCCCCCC(=O)[O][Sn]([CH2]CCC)([CH2]CCC)[CH2]CCC
active: HT29 colon -76.3% | SNB-75 CNS -98.2% | SNB-19 CNS -79.2% | U251 CNS -74% | PC-3 prostate -93.5% | UACC-62 melanoma -90.4% | LOX IMVI melanoma -90.9% | SK-MEL-28 melanoma -93.5% | EKVX NSCLC -55.1% | SN12C renal -82% | UO-31 renal -88.7% | TK-10 renal -92.2% | ACHN renal -99.6% | CAKI-1 renal -89.4% | A498 renal -97.3% | MOLT-4 leukemia 4.17%

Cc1c(N(C)CS(=O)(=O)O)c(=O)n(-c2ccccc2)n1C
inactive: HT29 colon 97.7% | SNB-75 CNS 111% | SNB-19 CNS 101% | U251 CNS 100% | PC-3 prostate 94.8% | UACC-62 melanoma 96.9% | LOX IMVI melanoma 104% | SK-MEL-28 melanoma 108% | EKVX NSCLC 93.1% | SN12C renal 93.9% | UO-31 renal 79.9% | TK-10 renal 108% | ACHN renal 101% | CAKI-1 renal 98.8% | A498 renal 109% | CCRF-CEM leukemia 96.9% | MOLT-4 leukemia 83%

CN(C)c1ccc2[nH]c3c(C(N)=O)cc(=O)c(=O)c=3oc2c1
inactive: HT29 colon 127% | SNB-75 CNS 52.7% | SNB-19 CNS 74.4% | U251 CNS 35.4% | PC-3 prostate 59.3% | UACC-62 melanoma 62.6% | SK-MEL-28 melanoma 85.8% | SK-MEL-2 melanoma 85.4% | SN12C renal 54.5% | UO-31 renal 56.3% | TK-10 renal 111% | ACHN renal 29.7% | CAKI-1 renal 83.2% | A498 renal 87.7% | CCRF-CEM leukemia 11.9%
active: LOX IMVI melanoma 8.85% | MOLT-4 leukemia 9.08%

C=CC1=C(C(=O)O)N2C(=O)[C@@H](NC(=O)/C(=N\O)c3csc(N)n3)[C@H]2SC1 (stereo in doubt)
inactive: HT29 colon 104% | SNB-75 CNS 92.4% | SNB-19 CNS 114% | U251 CNS 92.1% | PC-3 prostate 95.3% | UACC-62 melanoma 114% | LOX IMVI melanoma 88.1% | SK-MEL-28 melanoma 111% | SK-MEL-2 melanoma 122% | EKVX NSCLC 103% | SN12C renal 112% | TK-10 renal 122% | ACHN renal 96.7% | CAKI-1 renal 99.2% | A498 renal 95.1% | CCRF-CEM leukemia 98.1% | MOLT-4 leukemia 104%

CCOC(=O)C1=C(COCCN)NC(C)=C(C(=O)OC)C1c1ccccc1Cl (stereo not given)
inactive: HT29 colon 11.4% | SNB-75 CNS 72.3% | SNB-19 CNS 102% | U251 CNS 52.8% | PC-3 prostate 66.9% | UACC-62 melanoma 60.5% | LOX IMVI melanoma 32.3% | SK-MEL-28 melanoma 75.9% | SK-MEL-2 melanoma 90.2% | EKVX NSCLC 83.9% | SN12C renal 75.9% | UO-31 renal 45.4% | TK-10 renal 67.8% | ACHN renal 43.8% | CAKI-1 renal 64.5% | A498 renal 62.4% | CCRF-CEM leukemia 66.2% | MOLT-4 leukemia 67%

CCN1C2=C(SC(=S)C1=C1SC(C(=O)OC)=C(C(=O)OC)S1)SC(=Nc1ccc(OC)cc1)C2=O
active: HT29 colon -6.07% | SNB-75 CNS -16.1% | SNB-19 CNS 4.72% | U251 CNS -32.5% | PC-3 prostate 2.92% | UACC-62 melanoma -76.8% | LOX IMVI melanoma -72.1% | SK-MEL-28 melanoma -55% | SK-MEL-2 melanoma -5.85% | SN12C renal -11.8% | UO-31 renal -73% | ACHN renal -74.3% | CAKI-1 renal -38.4% | CCRF-CEM leukemia 4.67%
inactive: EKVX NSCLC 34.7% | TK-10 renal 30.3% | A498 renal 46% | MOLT-4 leukemia 13.2% | SR leukemia 19.2%

CCOc1cc(C(C)(C)C)ccc1C1=N[C@H](c2ccc(Cl)cc2)[C@H](c2ccc(Cl)cc2)N1C(=O)N1CCN(CC#Cc2cccc3c2CN([C@@H]2CCC(=O)NC2=O)C3=O)CC1
inactive: HT29 colon 12.6% | SNB-75 CNS 23% | SNB-19 CNS 45% | U251 CNS 65.8% | UACC-62 melanoma 24.3% | LOX IMVI melanoma 31.8% | SK-MEL-28 melanoma 53.4% | SK-MEL-2 melanoma 44.9% | EKVX NSCLC 48.4% | SN12C renal 24.4% | TK-10 renal 49% | ACHN renal 23.6% | A498 renal 14.1%
active: PC-3 prostate 0.359% | UO-31 renal 5.26% | CAKI-1 renal 7.99% | CCRF-CEM leukemia -4.36% | SR leukemia 9.99%

CCC1=C(c2ccc(OC)cc2)C(C)Oc2cc(OC(C)=O)ccc21 (stereo not given)
active: U251 CNS -0.227%
inactive: HT29 colon 102% | SNB-75 CNS 71.9% | SNB-19 CNS 88.6% | PC-3 prostate 68.3% | UACC-62 melanoma 74% | LOX IMVI melanoma 90.6% | SK-MEL-28 melanoma 93.7% | SK-MEL-2 melanoma 89.7% | EKVX NSCLC 75% | SN12C renal 90.4% | UO-31 renal 88.6% | TK-10 renal 98.6% | ACHN renal 88% | CAKI-1 renal 74.9% | A498 renal 90.7% | CCRF-CEM leukemia 63.5% | MOLT-4 leukemia 76.7% | SR leukemia 53%

Clc1cc(Cl)c(OCC#CI)cc1Cl
active: LOX IMVI melanoma -56% | ACHN renal 2.93%
inactive: HT29 colon 10.4% | SNB-75 CNS 87.6% | SNB-19 CNS 108% | U251 CNS 78.9% | PC-3 prostate 75.6% | UACC-62 melanoma 62.8% | SK-MEL-28 melanoma 17.2% | SK-MEL-2 melanoma 75.8% | EKVX NSCLC 98.8% | SN12C renal 53.7% | UO-31 renal 38.4% | TK-10 renal 69.8% | CAKI-1 renal 15.7% | A498 renal 119% | CCRF-CEM leukemia 27.8% | MOLT-4 leukemia 41.5% | SR leukemia 11.4%

C/C(=C\CCc1ccoc1)CC/C=C(\C)CCCN1CCC(CO)CC1
active: HT29 colon 6.48% | UACC-62 melanoma -63.3% | SR leukemia 2.6%
inactive: SNB-75 CNS 36.4% | SNB-19 CNS 76.2% | U251 CNS 40% | PC-3 prostate 57.8% | SK-MEL-28 melanoma 56.3% | SN12C renal 71.1% | UO-31 renal 75.1% | TK-10 renal 97.2% | ACHN renal 59.4% | CAKI-1 renal 82.7% | A498 renal 45% | CCRF-CEM leukemia 37.9% | MOLT-4 leukemia 24.6%

CN(CCOc1ccc(CC2SC(=O)NC2=O)cc1)c1ccccn1 (stereo not given)
inactive: HT29 colon 117% | SNB-75 CNS 96.3% | SNB-19 CNS 105% | U251 CNS 90.7% | PC-3 prostate 105% | UACC-62 melanoma 93.1% | LOX IMVI melanoma 92.8% | SK-MEL-28 melanoma 111% | EKVX NSCLC 101% | SN12C renal 88.2% | UO-31 renal 72.1% | TK-10 renal 103% | ACHN renal 84.9% | CAKI-1 renal 96.3% | A498 renal 110% | CCRF-CEM leukemia 108% | MOLT-4 leukemia 119%

O=C1c2ccccc2-c2c1nc1ccccc1[n+]2[O-]
inactive: HT29 colon 105% | SNB-75 CNS 103% | SNB-19 CNS 103% | U251 CNS 103% | PC-3 prostate 99.4% | UACC-62 melanoma 105% | LOX IMVI melanoma 101% | SK-MEL-28 melanoma 113% | SK-MEL-2 melanoma 107% | EKVX NSCLC 118% | SN12C renal 100% | UO-31 renal 83.3% | TK-10 renal 116% | ACHN renal 91.4% | CAKI-1 renal 98.2% | A498 renal 103% | CCRF-CEM leukemia 102% | MOLT-4 leukemia 95.8%

O=C1CN(CO)C(=O)CN1CO
inactive: HT29 colon 109% | SNB-75 CNS 94.2% | SNB-19 CNS 101% | U251 CNS 100% | PC-3 prostate 95.4% | UACC-62 melanoma 98.3% | LOX IMVI melanoma 99.7% | SK-MEL-28 melanoma 112% | SK-MEL-2 melanoma 121% | EKVX NSCLC 114% | SN12C renal 99.3% | UO-31 renal 87.7% | TK-10 renal 124% | ACHN renal 97.6% | CAKI-1 renal 94.8% | A498 renal 94% | CCRF-CEM leukemia 92.8% | MOLT-4 leukemia 105%

COC1CC2CCC(C)C(O)(O2)C(=O)C(=O)N2CCCCC2C(=O)OC(C(C)CC2CCC(O)C(OC)C2)CC(=O)C(C)C=C(C)C(O)C(OC)C(=O)C(C)CC(C)/C=C/C=C/C=C1C (stereo not given)
inactive: HT29 colon 43.7% | SNB-75 CNS 13.5% | SNB-19 CNS 38.1% | U251 CNS 35.8% | PC-3 prostate 31.3% | UACC-62 melanoma 36.5% | LOX IMVI melanoma 39% | SK-MEL-28 melanoma 54.1% | SK-MEL-2 melanoma 35.9% | EKVX NSCLC 30.3% | SN12C renal 48.2% | UO-31 renal 21.5% | TK-10 renal 49.7% | ACHN renal 40.3% | CAKI-1 renal 49% | CCRF-CEM leukemia 37.9% | MOLT-4 leukemia 21.4%
active: A498 renal -5.92%

CO[C@H]1CC(O[C@@H]2/C(C)=C/C[C@@H]3C[C@@H](C[C@]4(CC[C@H](C)[C@@H](C5CCCCC5)O4)O3)OC(=O)[C@@H]3C=C(C)/C(=N/O)[C@H]4OC/C(=C\C=C\[C@@H]2C)[C@]43O)O[C@@H](C)C1O (stereo not given in full)
active: HT29 colon -70.9% | SNB-75 CNS -90.4% | SNB-19 CNS -96.6% | U251 CNS -87.6% | PC-3 prostate -80.4% | UACC-62 melanoma -93.4% | LOX IMVI melanoma -92.9% | SK-MEL-28 melanoma -87.3% | SK-MEL-2 melanoma -71.8% | EKVX NSCLC -85.9% | SN12C renal -82.4% | UO-31 renal -90.5% | TK-10 renal -90.4% | ACHN renal -94.4% | CAKI-1 renal -73.8% | A498 renal -96.2% | CCRF-CEM leukemia -47.9% | MOLT-4 leukemia -36.7%

CCCCCCC/C(=N\N=C(N)N)c1ccc(O)cc1
active: HT29 colon 3.57%
inactive: SNB-75 CNS 81.6% | SNB-19 CNS 37.1% | U251 CNS 30.7% | PC-3 prostate 24.6% | UACC-62 melanoma 51.4% | LOX IMVI melanoma 31.4% | SK-MEL-28 melanoma 60.4% | SK-MEL-2 melanoma 48.3% | SN12C renal 39.6% | UO-31 renal 42.8% | TK-10 renal 67.5% | ACHN renal 47.6% | CAKI-1 renal 66.5% | A498 renal 46.6% | CCRF-CEM leukemia 39.7% | MOLT-4 leukemia 24.9%
